The campaign covered roughly 340,000 compounds. About 2,100 (0.62%) were called active.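 The calls were made as follows: active = first-screen hits whose inhibition reached a set limit at any dose in the follow-up dose series; inconclusive = inhibition above the set first-screen limit but never retested; inactive = the rest.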 A selection follows. Results with a measured potency or affinity are listed apart.
Each compound was assayed against Rac GTPase-activating protein 1 (Homo sapiens) (UniProt Q9H0H5) (assay: blockers of MgcRacGAP-driven Rac1 GTP hydrolysis – biochemical, ADP Hunter fluorescence, primary and confirmatory, confirmation (AID 624330;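 also: fluorescence reports GDP produced by GAP-driven GTP hydrolysis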)). Details: MgcRacGAP-stimulated Rac1 GTP hydrolysis, at 30 µM, hits give high values, GST-tagged Rac1 F28L mutant substrate.
Sequence of Rac GTPase-activating protein 1 (Homo sapiens) (Q9H0H5 whole entry, looked up): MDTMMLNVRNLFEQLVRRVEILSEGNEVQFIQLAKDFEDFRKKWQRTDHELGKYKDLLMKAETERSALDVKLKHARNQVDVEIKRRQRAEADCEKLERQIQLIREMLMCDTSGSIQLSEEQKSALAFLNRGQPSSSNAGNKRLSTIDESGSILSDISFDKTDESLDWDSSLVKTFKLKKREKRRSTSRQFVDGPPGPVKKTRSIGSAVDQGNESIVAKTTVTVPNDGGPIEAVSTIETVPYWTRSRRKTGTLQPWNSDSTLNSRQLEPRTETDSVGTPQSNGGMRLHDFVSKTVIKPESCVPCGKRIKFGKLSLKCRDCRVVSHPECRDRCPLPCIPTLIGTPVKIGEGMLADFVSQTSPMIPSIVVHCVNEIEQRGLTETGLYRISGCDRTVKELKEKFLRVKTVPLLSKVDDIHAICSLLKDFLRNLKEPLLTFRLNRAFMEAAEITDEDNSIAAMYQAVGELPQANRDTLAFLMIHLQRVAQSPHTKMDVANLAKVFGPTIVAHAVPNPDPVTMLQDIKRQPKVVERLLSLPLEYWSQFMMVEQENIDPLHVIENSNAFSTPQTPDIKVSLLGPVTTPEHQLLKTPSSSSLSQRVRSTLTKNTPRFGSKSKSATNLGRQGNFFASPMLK

inhibition, inactive:
CCOC(=O)Cc1csc(NC(=O)CN2CCOCC2)n1 5.22%, O=C1NC2(CCc3ccccc32)C(=O)N1CCOc1ccc(Cl)cc1 (centres undefined) 2.47%, CCN(C1CCS(=O)(=O)C1)S(=O)(=O)c1ccc(Cl)s1 (centres undefined) 4.17%, CCOC(=O)C1=C(O)CSC1=Nc1cccc2ccccc12 1.02%, c1ccc2nc3ccccc3nc2c1 2.14%, COc1ccc(OC)c(CN2CCN(C(=O)c3cccc4ccccc34)CC2)c1 13.1%, Cc1cccc(CN2CCN(C(=O)c3cccc4ccccc34)CC2)c1 15.3%, Cc1ccc(CN2CCN(C(=O)c3cccc4ccccc34)CC2)cc1 23.8%, COc1cccc(CN2CCN(C(=O)c3cccc4ccccc34)CC2)c1OC 17.9%, Cc1cc(C)c(C)c(OCCCN(C)C)c1 17%, CSc1nnnn1-c1cccc(O)c1 -2.6%, Cc1cc(Cl)ccc1Oc1ncnc2onc(C)c12 4.86%, CCOCCCNC(=O)c1ccc(OC2CCN(C(C)=O)CC2)c(OC)c1 9.51%, COCc1cc(NCc2ccc(Cl)cc2)nc(C)n1 5.03%, COCc1cc(Sc2ccc(Cl)cc2)nc(C)n1 3.56%, CC(C)(C)c1ccc(C2=NC(=O)C(CC(=O)O)S2)cc1 (centres undefined) 10.5%, CN(C1=NC(=O)C(CC(=O)O)S1)c1ccc(O)cc1 (centres undefined) 2.49%, Cc1nn(CC(=O)NCC(C)c2ccccc2)c(=O)c2cc3occc3n12 (centres undefined) 10%, Cc1ccc(-c2csc3ncnc(SCC(=O)c4ccc5c(c4)OCCO5)c23)cc1 1.98%, CC1Cc2ccccc2N1C(=O)COc1ccc2c(c1)OCO2 (centres undefined) -12.8%, CC(=O)c1ccc(N2CCN(C(=S)NCc3ccco3)CC2)cc1 3.83%, CC(=O)N1CCN(c2ccc(NCc3ccc(-c4ccc(Br)cc4)o3)cc2)CC1 5.41%, CC(=O)N1CCN(c2ccc(NCc3ccc(-c4cccc(Cl)c4)o3)cc2)CC1 15%, CC(=O)N1CCN(c2ccc(NC(=O)c3ccco3)cc2)CC1 8.89%, COc1ccc(N2CCN(C(CNC(=O)OCc3ccccc3)c3ccco3)CC2)cc1 (centres undefined) 23%, COc1ccc(C2(C)NC(=O)N(CC(=O)Nc3c(C)n(C)n(-c4ccccc4)c3=O)C2=O)cc1 (centres undefined) -6.4%, CC(C)(C)OC(=O)C[C@@H]1C/C=C\C[C@H](CC(=O)N(CCO)Cc2ccccc2)C(=O)N[C@H](Cc2ccccc2)COC1=O -1.04%, N#C/C(=C\c1cc([N+](=O)[O-])c(N2CCOCC2)cc1N1CCOCC1)c1nc2ccccc2[nH]1 6.08%, N#C/C(=C\c1ccc(Sc2ccccc2)o1)c1nc2ccccc2[nH]1 11.4%, N#C/C(=C\c1ccc(N2CCOCC2)c([N+](=O)[O-])c1)c1nc2ccccc2[nH]1 1.39%, N#C/C(=C\c1ccc(-c2ccc(C(=O)O)cc2)o1)c1nc2ccccc2[nH]1 2.64%, CC1CN(C(=O)COC(=O)c2ccc3ccccc3c2)CC(C)O1 (centres undefined) 8.18%, CCCCOC(=O)c1cccc(NC(=O)CC)c1 -6.05%, O=C(C[C@H]1C/C=C\C[C@H](NC(=O)OCC2c3ccccc3-c3ccccc32)C(=O)OC[C@H](Cc2ccccc2)NC1=O)N[C@H](CO)Cc1ccccc1 3.81%, CC(OC(=O)CC(C)c1ccccc1)C(=O)Nc1ccc(Cl)cn1 (centres undefined) 4.3%, COc1ccc(/C=N/n2c(C)nc3ccccc3c2=O)cc1OC 3.76%, COc1ccc(/C=C/c2nc(N)nc(-c3ccccc3O)n2)cc1OC 4.75%, COc1ccc(-n2c(/C=C3\C(=O)N(C)c4ccccc43)nc3ccccc3c2=O)cc1 9.39%, CCCc1nc2ccccc2c(=O)n1/N=C/c1ccc(O)cc1 6.59%, CCCc1nc2ccccc2c(=O)n1/N=C/c1ccccc1O 11.4%, COc1ccc(/C=C/c2nc3ccccc3c(=O)n2-c2cccc(C(=O)O)c2)cc1 6.96%, COc1cc(/C=N/n2c(C)nc3ccccc3c2=O)cc(OC)c1O 7.15%, C/C=C/c1ccc(O)c(OC)c1 21.3%, O=C(CN1CCN(C(=O)C2CCCO2)CC1)Nc1cc(C(F)(F)F)ccc1Cl (centres undefined) 4.9%, CCOC(=O)C1CCN(C(=O)c2cc(S(=O)(=O)N3CCCCCC3)ccc2OC)CC1 0.78%, CCCCNC(=O)NC(C(=O)OC)C12CC3CC(CC(C3)C1)C2 (centres undefined) 0.62%, CCCN(CCC)CCNS(=O)(=O)c1ccc2c(c1)CCN2C(=O)C1CCC1 12.9%, CCCCN(CCCC)S(=O)(=O)c1ccc(NS(=O)(=O)c2ccc(NC(C)=O)cc2)cc1 5.52%, COc1ccc(-c2nn(-c3ccccc3)cc2C(=O)NC2CCCCC2C)cc1 (centres undefined) 7.37%, CCOCCCNC(=O)C1CCCN(S(=O)(=O)c2ccc(-n3cnnn3)cc2)C1 (centres undefined) 1.87%, CCOC(=O)c1ccc(NC(=S)NCCCn2ccnc2)cc1 -38.2%, COc1ccc(CCN2CN(S(=O)(=O)c3ccccc3)c3nc4ccccc4nc32)cc1OC 2.57%, CCOc1ccc(NC(=S)N(Cc2ccc(N(C)C)cc2)Cc2ccco2)cc1 1.67%, O=C(O)C1CCCN1S(=O)(=O)c1ccc2ccccc2c1 (centres undefined) -1.39%, COC(=O)c1cccc(NS(=O)(=O)c2ccc(OC)c(OC)c2)c1C 4.85%, O=C(CCCc1cccs1)Nc1nc(-c2ccc(F)cc2)cs1 9.23%, O=C(c1cccs1)N1CCN(c2ncc(C(F)(F)F)cc2Cl)CC1 8.94%, O=C(Cc1ccc(Cl)cc1)Nc1ccc2c(c1)C(=O)NC2=O 10.3%, COc1ccc(-c2c(-c3ccsc3)oc(=O)c3cc(OC)c(OC)cc23)cc1 3.56%, COc1ccc(/C=C/c2ccc3cccc(O)c3n2)cc1Br 5.56%, CCOc1cc(/C=C/c2nc3ccccc3c(=O)[nH]2)ccc1O 11.1%, O=C(O)c1cccc(-n2c(/C=C/c3ccccc3)nc3ccccc3c2=O)c1 -7.35%, COc1ccc(/C=N/Nc2nc3ccccc3c(=O)n2-c2ccccc2)cc1OC 8.28%, O=C(O)c1ccc(-n2c(/C=C/c3ccccc3)nc3ccccc3c2=O)cc1 -4%, COc1cc(/C=C/c2ccc3cccc(O)c3n2)cc(OC)c1OC 3.89%, Cc1cc(C)cc(Nc2c3c(nc4ncnn24)CCC3)c1 8.12%, CCC1=C(OC(=O)N(CC)CC)N2C(=O)OC(=NCCOC)[C@]2(Cc2ccccc2)[C@H]2C1=CC[C@H]1C(=O)N(CC(=O)OC)C(=O)[C@H]12 11.9%, CN(C(=O)c1cccc(NC(=O)Cc2ccc(NC(=O)C3CCN(C(=O)C4CC4)CC3)cc2)c1)C1CCC1 6.53%, O=C(NCc1cccnc1)C1CC(c2cccc(Br)c2)=NO1 (centres undefined) 0.07%, CC(C(=O)NCc1ccc(F)cc1)c1ccc([N+](=O)[O-])cc1 (centres undefined) 8.32%, CN1CCN(S(=O)(=O)c2ccc(Oc3ccc(F)cc3Br)nc2)CC1 6.58%, CCC1CCCCN1C(=S)NC(=O)c1cc(Br)ccc1Cl (centres undefined) 4.56%, CCc1nnc(NC(=O)Cn2nnc(-c3ccccc3F)n2)s1 5.2%, CCCCCCCn1c2c(c(=N)c3ccccc31)CCC2 9.88%, CCCCCn1c2c(c(=N)c3ccccc31)CCC2 7.04%, O=C(CN1CCC(NC(=O)Nc2ccccc2)CC1)Nc1ccccc1F 5.94%, Cc1ccc(S(=O)(=O)N(C)c2ccccc2C(=O)N2CCOCC2)cc1 6.35%, O=C(Cc1ccc(Br)cc1)NCCc1ccc(F)cc1 9.29%, COc1ccc(S(=O)(=O)NC(C)C(=O)N2CCCC2)cc1Cl (centres undefined) 1.21%, CCOc1ccc(Nc2nc(-c3cccnc3)cs2)cc1 6.12%, Cc1cccc(Nc2nc(-c3ccc(O)cc3O)cs2)n1 -2.8%, CN(C)c1ccc(Nc2nc(-c3cccnc3)cs2)cc1 14.4%, COc1ccc(-c2csc(Nc3ccccc3)n2)cc1 15.5%, Cc1ccnc(Nc2nc(-c3ccc(O)cc3O)cs2)c1 15.2%, Cc1ccc(-c2csc(Nc3ccccn3)n2)cc1 14%, c1ccc(-c2csc(Nc3ccccn3)n2)cc1 13.5%, COc1cccc(Nc2nc(-c3cccnc3)cs2)c1 10.7%, Cc1cccc2cc(COC(=O)COc3ccccc3)c(=O)[nH]c12 12%, CCC(=O)Oc1ccc(NC(=O)CSCc2ccccc2)cc1 13.9%, COc1ccc(CCNC(=O)COC(=O)Cc2ccccc2[N+](=O)[O-])cc1 3.96%, CCOC(=O)c1ccc(S(=O)(=O)N2CC(=O)Nc3ccccc32)cc1 8.64%, c1cncc(Nc2nc(-c3ccncc3)cs2)c1 6.09%, COc1ccc(-c2csc(NCc3ccco3)n2)cc1 12%, Cc1ccc(Nc2nc(-c3c(C)nc4ncccn34)cs2)cc1 11.3%, c1ccc(-c2csc(Nc3ncccn3)n2)cc1 0.5%, c1coc(CNc2nc(-c3ccncc3)cs2)c1 5.25%, CC(=O)Nc1ccc(-c2csc(Nc3ncccn3)n2)cc1 7.36%, c1ccc(-c2csc(Nc3cccnc3)n2)cc1 3.24%, Cc1nc2ncccn2c1-c1csc(Nc2ccccc2)n1 11%

Source: PubChem BioAssay AID624330 (Southern Research Specialized Biocontainment Screening …, 2012)
